High-throughput results: PubChem BioAssay, National Center for Advancing Translational Sciences (NCATS)
The entries come from a sample that favours hits as a whole.
Methyltransferases = Primary Screen for Target Class Profiling of Small Molecule Inhibitors of Methyltransferases; hit rate 3.9% among 25,000; AID 1745853, 2022; calls only at 40 µM; purified enzyme, MTase-Glo SAH luminescence; active compounds read low; call rule not given here
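Each enzyme was reacted with SAM and its substrate, with compounds tested once at 40 uM; SAH formed was read by MTase-Glo luminescence.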
Each line names hits and unclear results; the compound was inactive in the other large screens; ! = not active in a repeat.

COc1ccc(NC(=O)N2Cc3c(sc4c3CCCC4)-n3cccc3C2c2cccc(OC)c2)cc1 (stereo not drawn)	none
CCCNC(=O)CCn1ccc2cc(S(=O)(=O)N3CCCCC3)ccc21	none
COc1cccc(CN2C(=O)c3nc4ccccc4n3CC2(C)C(=O)NC2CCCCC2)c1OC (stereo not drawn)	none
CCC(C)NC(=O)c1ccc2c(=O)n(C)c3nn(CC(=O)c4cccc(Cl)c4)c(=O)n3c2c1 (stereo not drawn)	none
Cc1ccc(NC(=O)CSc2nnc3n(C)c(=O)c4ccc(C(=O)NC5CCCC5)cc4n23)c(C)c1	none
CC(C)Cn1c(=O)c2ccc(C(=O)NC(C)C)cc2n2c(=O)n(CC(N)=O)nc12	none
Cc1ccsc1C(=O)N1CCN(c2cc(-c3cccs3)[nH]n2)CC1	none
CC1CCCN1C(=O)c1cc(-c2ccc(C(F)(F)F)cc2)nc2c1cnn2C (stereo not drawn)	none
C/C=C(\C)C(=O)O[C@H]1C=CC(=O)O[C@H]1/C=C/[C@@H](O)[C@H](C)O	none
COc1ccc(-c2cc(C(=O)Nc3ccc4c(c3)C(=O)N(C)C3=NCCN34)c3ccccc3n2)cc1	none
OC[C@H]1O[C@@H](n2cnc3c(NC4CCCC4)ncnc32)[C@H](O)[C@@H]1O	none
Oc1ccc([C@@H]2Oc3ccc(O)cc3[C@@H]3CCC[C@@H]32)cc1	none
CCN1C(=O)c2cc3ccccc3n2CC1(C)C(=O)NCc1ccccc1OC (stereo not drawn)	none
COc1cccc(-c2cn(-c3ccc(CCN4CCC(O)CC4)cc3)c3ncnc(N)c23)c1	Methyltransferases active
Nc1ncnc2c1c(I)cn2C1OC(CO)C(O)C1O (stereo not drawn)	Methyltransferases active
Cn1cc(-c2cnc(Nc3cccnc3)c3c2CCO3)cn1	none
Nc1nc(F)nc2c1ncn2[C@@H]1O[C@H](CO)[C@@H](O)[C@@H]1O	none
Cc1ccc(C)c(N2C(=O)c3cc4oc(C)cc4n3CC2(C)C(=O)NC2CCCCCC2)c1 (stereo not drawn)	none
CCc1ccc(S(=O)(=O)c2nnn3c2nc(NCc2ccc(OC)cc2)c2ccccc23)cc1	none
O=C(CCc1nnc2n(CCc3ccccc3)c(=O)c3ccccc3n12)NCCCN1CCCCC1	Methyltransferases active
Nc1ccc(CCNc2ncnc3c2ncn3C2OC(CO)C(O)C2O)cc1 (stereo not drawn)	none
C=C1C(=O)O[C@@H]2/C=C(\CO)CC/C=C(\CO)[C@H](OC(C)=O)C(OC(=O)C(C)CC)C12 (stereo partly drawn)	none
C=CCn1c(=O)c2ccc(C(=O)NC(C)C)cc2n2c(=O)n(CC(=O)NC(C)C)nc12	none
COc1ccccc1CNS(=O)(=O)c1cc2[nH]c(=O)[nH]c2cc1C	none
CCCCN1C(=O)c2cc(C(=O)NCCc3ccccc3)nn2CC1(C)C(=O)NC1CCCC1 (stereo not drawn)	none
O=C(NCc1ccccc1)c1ccc2c(=O)n(-c3cccc(C(F)(F)F)c3)c(=S)[nH]c2c1	none
c1ccc2c(CCNc3ccc(Nc4ccncc4)cc3)c[nH]c2c1	Methyltransferases active
c1cc(NCCc2c[nH]c3ccccc23)cc(Nc2ccncc2)c1	Methyltransferases active
Cn1c(=O)c2ccc(C(=O)NC3CCCCC3)cc2n2c(=O)n(CC(=O)Nc3ccccc3)nc12	none
CCOC(=O)c1cc2n(n1)CC(C)(C(=O)NCc1ccccc1)N(Cc1ccccc1Cl)C2=O (stereo not drawn)	none
C=C[C@H]1[C@H](O[C@@H]2O[C@H](CO)[C@@H](O)[C@H](O)[C@H]2O)OC=C(C(=O)OC)[C@H]1CCO	Methyltransferases active
CC1(COc2ccc3c(c2)ncn3-c2ccc3cccc(N4CCC(N)CC4)c3n2)COC1	Methyltransferases active
Cc1ccc(Cn2nc3n(Cc4ccc(C)cc4)c(=O)c4ccccc4n3c2=O)cc1	none
COc1ccc(CCNc2ncnc3c2CN(C2CCC2)C(=O)N(C)C3)cc1	none
CC(C)Cn1c(=O)c2ccc(C(=O)NC(C)C)cc2n2c(SCC(N)=O)nnc12	none
CC1(C)CC(=O)c2c(C(F)(F)F)nn(-c3ccc(C(N)=O)c(NC4CCC(OC(=O)CN)CC4)c3)c2C1 (stereo not drawn)	Methyltransferases active!
CC1(C(=O)NC2CCCCC2)Cn2c(cc3ccccc32)C(=O)N1Cc1cccc(Cl)c1 (stereo not drawn)	none
CC1CCN(S(=O)(=O)c2ccc3c(ccn3CCC(=O)NC3CCCCC3)c2)CC1	none
Fc1ccccc1CN1CCCC2(CCN(c3cnccn3)C2)C1 (stereo not drawn)	none
Cc1ccc(C(=O)CSc2nnc3n(CC(C)C)c(=O)c4ccc(C(=O)NC(C)C)cc4n23)c(C)c1	none
CC(C)CCn1c(=O)c2ccc(C(=O)NC3CCCC3)cc2n2c(=O)n(CC(N)=O)nc12	none
CCOc1ccc(NC(=O)N2CCn3cccc3C2C(C)C)cc1 (stereo not drawn)	none
CC1(C(=O)NC2CCCCCCC2)Cn2c(cc3occc32)C(=O)N1Cc1ccccn1 (stereo not drawn)	none
COC(=O)c1ncn2c1C(=O)N(Cc1ccc(C)o1)C(C)(C(=O)NC1CCCCC1)C2 (stereo not drawn)	none
CC(C)(C)c1nn2c(SCC(=O)Nc3ccc(Cl)cc3)nnc2[nH]c1=O	none
COc1ccccc1CNC(=O)C1c2c(n(C)c3ccccc23)SCC(=O)N1Cc1cccnc1 (stereo not drawn)	none
Cc1cccc(N2C(=O)c3cc4ccccc4n3CC2(C)C(=O)NCCC(C)C)c1C (stereo not drawn)	none
NC(=O)c1cccc2cn(-c3ccc([C@@H]4CCCNC4)cc3)nc12	Methyltransferases active!
